Measured values from PubChem BioAssay (NCI).
Compounds without any hit were thinned out: in the full panel of roughly 83,000, 20% have a hit.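 Growth was measured after 48 h exposure to one concentration of compound in 96-well plates. Values under 10 count as active.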 A number with no mark means an inactive call. Activity calls are given as the source filed them.

Assays:
Assay in all cases: NCI-60 one-dose screen, 48 h (100 = growth as untreated, 0 = no growth, -100 = all killed)
Conditions in all cases: 10 µM unless noted
[1] = tested on: NCI-H23 lung
[2] = tested on: NCI-H226 lung
[3] = tested on: NCI-H322M lung
[4] = tested on: HOP-62 NSCLC
[5] = tested on: NCI-H460 lung
[6] = tested on: HOP-92 NSCLC
[7] = tested on: NCI-H522 lung
[8] = tested on: A549/ATCC NSCLC
[9] = tested on: 786-0 renal
[10] = tested on: COLO 205 colon

Row | Compound | growth [1] | growth [2] | growth [3] [%] | growth [4] [%] | growth [5] | growth [6] | growth [7] | growth [8] | growth [9] | growth [10]
1 | Cc1ccc(CNc2ccc3nc(CCC(C)C)[nH]c3c2)cc1 | 94.2% | 89.8% | 100 | 99.6 | 106% | 56.7% | 84.2% | 97.6% | 84% | 102%
2 | COc1ccc(CCN(CC(=O)N(CC(N)=O)C2CCC[C@@H]2OCc2ccccc2)C(=O)CN(C(=O)CN(CCc2ccc(Cl)cc2)C(=O)CN(C(=O)CN(C)Cc2ccccc2F)[C@H](C)C2CCCCC2)[C@H](C)C2CCCCC2)cc1OC (stereo not given in full) | 31.9% | 53.5% | 40.6 | 41.8 | 28.3% | 10.3% | 24.5% | 23.4% | 44% | -17.4% (active)
3 | N#C/C(=C\c1cn(Cc2ccccc2)c2ccccc12)C(=O)Nc1ncc(Cc2ccccc2Cl)s1 | -29.3% (active) | -33.6% (active) | 36.1 | 12.5 | -44.2% (active) | -6.07% (active) | 30.3% | 8.73% (active) | 6.01% (active) | -2.97% (active)
4 | C[C@H](CCCC(=O)NCC#CCN1CCN(C)CC1)[C@H]1CC[C@H]2[C@@H]3CC[C@@H]4CC(=O)CC[C@]4(C)[C@H]3CC[C@]12C | 87.7% | 103% | 97.7 | 96.2 | 96% | 73.7% | 102% | 95.7% | 97% | 95.1%
5 | CS(=O)(=O)c1ccc(NC(=O)c2ccccc2)nc1 | 108% | 103% | 111 | 95.6 | 105% | 106% | 68.9% | 96.3% | 99.1% | 128%
6 | CN(C)CCCC1(c2ccc(F)cc2)OCc2cc(-c3ccc4cc[nH]c4c3)ccc21 (stereo not given) | 86.6% | 95.2% | 65 | 74.9 | -10.5% (active) | 45.9% | 61.5% | 49.1% | 78.1% | 9.88% (active)
7 | Cc1ccc(S(=O)(=O)c2nc(-c3ccccc3)oc2Sc2nc3ccccc3s2)cc1 | 20.9% | 48.6% | 94 | 97.1 | 68.1% | 73.9% | 54.1% | 101% | 35.3% | 102%
8 | CCCn1cnc2c(c1=N)C(c1ccc(F)cc1)c1sc3c(F)cccc3c1O2 (stereo not given) | 70.1% | 74.7% | 78.1 | 52.4 | 18.7% | 67.5% | 4.15% (active) | 48.1% | 40.9% | 86.4%
9 | Cc1cccc(Oc2ccc(Nc3ncnc4ccc(NC(=O)CN5CCN(C)CC5)cc34)cc2Cl)c1 | 69.6% | 85.2% | 15.1 | 60 | 2.18% (active) | 43.1% | 0.619% (active) | 28.4% | -40.7% (active) | -43.4% (active)
10 | CSc1nn2c(-c3ccc4ccccc4c3)ccnc2c1C#N | 33.1% | 24.9% | 56.2 | 18.6 | -29.6% (active) | 33.8% | -23.4% (active) | 5.43% (active) | 22.2% | 17%
11 | CCOc1ccc(-n2nc(C(=O)NCc3ccccc3OC)nc2-c2cc(OC)c(OC)c(OC)c2)cc1 | 60.7% | 62.5% | 52.4 | 62.2 | 30.5% | 29% | 35.7% | 34.5% | 41.5% | 30.3%
12 | Cc1ccc(/C=C/C(=O)c2ccc(-n3cc(CN4CCN(c5cc6c(cc5F)c(=O)c(C(=O)O)cn6C5CC5)CC4)nn3)cc2)cc1 | 81.5% | 84.6% | 94.3 | 81.3 | 89.7% | 76.2% | 88.6% | 93.5% | 64.9% | 101%
13 | C=C1C(=O)O[C@H]2[C@H]1CC/C(COC(=O)/C=C/C(=O)OC/C1=C/CC[C@@]3(C)O[C@H]3[C@H]3OC(=O)C(=C)[C@@H]3CC1)=C\CC[C@@]1(C)O[C@@H]21 | 94.1% | 80.6% | 101 | 96.6 | 100% | 19% | -32% (active) | 88.6% | 5.31% (active) | 11.3%
